Measured values from PubChem BioAssay (NCI).
About 83,000 compounds went through this panel and 20% of them were active in at least one assay; those are over-represented in the sample as a whole.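 Cells were grown in 96-well plates and exposed to the test compound at a single concentration for 48 hours; results are reported as percent growth, with values below 10 considered active.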 Unmarked numbers belong to inactive results. Active and inactive are the calls of the source.

System: MDA-MB-468 breast
Assay: NCI-60 one-dose screen, 48 h (100 = growth as untreated, 0 = no growth, -100 = all killed)
Settings: 10 µM unless noted

**Q.** How did the growth turn out when COc1ccc2c(c1)c(CC(=O)[Se]CC#N)c(C)n2C(=O)c1ccc(Cl)cc1 was run?
**A.** -43.2% (active)

**Q.** COc1cc(/C=C/C(=O)c2ccc(NC(=O)CSc3nnc(-c4ccc5nc(-c6ccccc6)[nH]c5c4)o3)cc2)cc(OC)c1OC was tested. Which growth did it give?
**A.** 94.9%

**Q.** Which growth does the source give for O=C1CCC(N2C(=O)c3cccc(NCCOCCOCCNC(=O)c4cc5c(o4)C(=O)c4ccccc4C5=O)c3C2=O)C(=O)N1 (centres undefined) here?
**A.** -41.6% (active)

**Q.** CCn1c(Cc2ccccc2Nc2c(Cl)cccc2Cl)nnc1SCC(=O)NN1C(=O)/C(=C/c2cc(OC)c(O)c(OC)c2)SC1=S was tested. Which growth did it give?
**A.** -2.96% (active)

**Q.** Which growth does the source give for Cn1ccc2c3c(ccc21)CC3=O here?
**A.** 106%

**Q.** Which growth does the source give for O=C(O)Cc1ccc(O)c(O)c1 here?
**A.** 86%

**Q.** For c1ncc2[nH]cnc2n1, which growth is on record?
**A.** 96%

**Q.** How did the growth turn out when CNc1ccc(CSc2ccc(Cl)cc2)cc1 was run?
**A.** 78.5%

**Q.** O=S(=O)(c1ccccc1)N1CCCc2ccccc21 was tested. Which growth did it give?
**A.** 104%

**Q.** With COc1ccc2c(c1)OC(N)=C(C#N)C2c1ccc(F)c(F)c1 (centres undefined) as the molecule, how does the growth read?
**A.** -24.4% (active)

**Q.** With COc1ccccc1OCC(=O)N1CCCCCC1 as the molecule, how does the growth read?
**A.** 97.1%

**Q.** Which growth does the source give for Cc1ccc2c(c1)-c1cc(C)nn1-c1ccc(C#N)cc1O2 here?
**A.** 40.9%

**Q.** How did the growth turn out when CC[C@@H](C(=O)[C@@H](C)[C@@H](O)[C@H](C)[C@@H]1O[C@@H]([C@@H](CC)C(=O)O)CC[C@@H]1C)C1O[C@]2(C=CC(=O)[C@]3(CC[C@@](C)([C@H]4CC[C@](O)(CC)[C@H](C)O4)O3)O2)[C@H](C)C[C@@H]1C (some centres undefined) was run?
**A.** 18.9%

**Q.** C1=C(N2CCCC2)CCC1 was tested. Which growth did it give?
**A.** 96.2%
